# ANO1 activ: activators or potentiators of mouse TMEM16A chloride channel | AID 623877 | HEK293 TMEM16A/YFP-H148Q/I152L, iodide quench fluorescence; active compounds read low | B-score at 10 µM | 340,000 tested, 0.3% active;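 active = fluorescence-ratio B-score plate-corrected deviation score at least 3 library SD below zero, with starting fluorescence score within 5 deviations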;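 note: channel opened by trigger with iodide after compound preincubation; score built on the fluorescence ratio of max minus min over baseline; more negative score means more quench and so TMEM16A activation or potentiation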
# Target sequence (Q8BHY3 whole entry, looked up): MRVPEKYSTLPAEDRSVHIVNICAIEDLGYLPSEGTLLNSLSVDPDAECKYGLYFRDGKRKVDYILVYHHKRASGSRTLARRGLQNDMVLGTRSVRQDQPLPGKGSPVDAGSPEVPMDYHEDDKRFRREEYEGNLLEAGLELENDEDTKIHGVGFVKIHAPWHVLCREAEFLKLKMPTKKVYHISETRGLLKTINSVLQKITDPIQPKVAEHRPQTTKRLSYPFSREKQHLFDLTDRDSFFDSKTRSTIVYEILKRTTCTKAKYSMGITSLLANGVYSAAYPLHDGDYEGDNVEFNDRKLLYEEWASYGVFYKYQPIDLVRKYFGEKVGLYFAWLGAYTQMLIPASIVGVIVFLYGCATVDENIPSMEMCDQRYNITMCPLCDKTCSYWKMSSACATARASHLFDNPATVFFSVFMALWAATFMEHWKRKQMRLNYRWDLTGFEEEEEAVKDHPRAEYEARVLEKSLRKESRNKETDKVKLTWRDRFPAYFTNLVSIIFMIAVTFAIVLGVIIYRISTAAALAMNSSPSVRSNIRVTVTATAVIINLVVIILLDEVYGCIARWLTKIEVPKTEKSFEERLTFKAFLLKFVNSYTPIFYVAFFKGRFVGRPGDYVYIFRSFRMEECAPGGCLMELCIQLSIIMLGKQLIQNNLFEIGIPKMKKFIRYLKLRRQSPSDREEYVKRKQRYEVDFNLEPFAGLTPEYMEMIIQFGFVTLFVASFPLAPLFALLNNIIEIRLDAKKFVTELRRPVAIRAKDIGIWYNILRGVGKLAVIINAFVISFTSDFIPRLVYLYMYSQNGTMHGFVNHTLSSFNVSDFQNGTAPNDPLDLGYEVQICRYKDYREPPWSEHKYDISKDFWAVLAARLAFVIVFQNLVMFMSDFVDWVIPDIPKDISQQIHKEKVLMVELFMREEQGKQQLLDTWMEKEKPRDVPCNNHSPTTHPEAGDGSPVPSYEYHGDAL
# RTF Ca sens inh: cardiac RTF calcium desensitization; P19429+P45379; inhibition, % at 7.15 µM; AID 493244; 340,000 tested, 0.12% active; IANBD-labeled cardiac RTF, Ca2+ fluorescence;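 active = inhibition above the mean inhibition of all tested compounds plus 3 SD, cut at about 17% in these data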;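 note: assay run at fixed EC70 calcium of 1.6 mM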
# CRFBP-R2 agonist: CRF-BP/CRF-R2 complex agonism | HEK293 CRF-R2/CRF-BP, calcium dye fluorescence (FLIPR); percent of saturating CRF peptide response | activation, % at 13.2 µM | 350,000 tested, 0.46% active;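 active = activation of at least 50%, plus an integration ratio under a set limit after plate pattern correction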
# CRFR2-BP antag: CRF-BP/CRF-R2 complex antagonism; HEK293 CRF-R2/CRF-BP, CRF-induced calcium fluorescence; inhibition, % at 11.8 µM; 350,000 tested, 0.59% active; AID 588475;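 active = inhibition of the ligand-induced calcium signal above about 50% at the single tested concentration, limit read from the data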
# RTF Ca sens act: increases calcium sensitivity of human cardiac regulated thin filaments. AID 493008. activation, % at 7.2 µM. 340,000 tested, 0.24% active. P19429+P45379. IANBD-labeled TnC RTF fluorescence at EC20 calcium; 0% EC20 calcium, 100% full calcium;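 active = activation above the mean over all tested compounds plus 3 SD, cut at about 30% in these data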;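 note: rise in fluorescence read as greater calcium sensitivity of cardiac thin filaments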
# ANO1 block: inhibitors of mouse TMEM16A calcium-activated chloride channel. Q8BHY3. HEK293 TMEM16A/YFP iodide influx fluorescence, ionomycin. normalized B-score (activity score, 25-100; higher = stronger inhibition) at 10 µM. 310,000 tested, 1.2% active. AID 588511;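 active = ratio plate-corrected score three or more library SD toward inhibition, starting fluorescence score within five deviations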;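 note: score derived from kinetic fluorescence span divided by baseline fluorescence per well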
# Hits are given with their value; 0 = inactive; - = no result given. The list is not random: actives were taken first. Their share in the collection is about 2.4%.
SMILES,ANO1 activ,RTF Ca sens inh,CRFBP-R2 agonist,CRFR2-BP antag,RTF Ca sens act,ANO1 block
O=C(NCCCC(=O)N1CCCCC1)c1ccc(Cl)cc1,0,0,0,0,0,0
CCOC(=O)c1nc(C)n(-c2cc(OC)c(Cl)cc2Cl)n1,0,0,0,0,0,0
Cc1ccc(O)c(CNc2cnc3ccccc3c2)c1,0,0,0,0,0,25
Cc1ccccc1C(=O)Nc1nc(=S)ss1,0,0,0,0,0,100
Cc1[nH]n(CCC#N)c(=O)c1CC(=O)N1CCN(c2ccccc2)CC1,0,0,0,59.8,0,0
Cn1cc(/C=C2\SC(=O)NC2=S)c2ccccc21,-4.6,0,0,0,0,0
CN(CCc1ccccc1)C(=O)c1cccc(NC(=O)Cc2cccc(NC(=O)C3CCCN(C(=O)c4ccccc4)C3)c2)c1 (configuration not stated),-,0,0,0,0,-
Cc1noc(C)c1C(=O)NNc1ccc(C(C)C)cc1,0,0,0,0,0,0
O=C(CCCN1C(=O)CSc2ncccc21)N1CCN(Cc2ccccc2)CC1,0,0,0,0,0,0
CC1(C)Oc2ccc3ccc(=O)oc3c2/C(=C/NNC(N)=S)C1=O,0,0,0,0,0,0
C/C(=N\Nc1cc(C)nc(-c2ccccc2)n1)c1cccc([N+](=O)[O-])c1,0,0,0,119,0,0
CC(NC(=O)COC(=O)C1(C)CC1(Cl)Cl)c1ccccc1 (configuration not stated),0,0,0,54,0,-
CCOc1ccc(Br)cc1S(=O)(=O)NC1CCCC1,0,0,0,0,0,-
Cc1cc(NC(=O)CCC(=O)N(c2ccc(F)cc2)C(C(=O)NC2CCCC2)c2cccnc2)no1 (configuration not stated),0,0,0,0,0,0
COc1ccc(CN2CCC(=O)N(CCO)CC2)cc1OC,0,0,0,0,0,0
COC(=O)c1ccc(CNCC(O)COc2ccc(-c3ccccc3)cc2)cc1 (configuration not stated),0,0,0,0,0,0
C(=C\c1sc(Nc2ccccc2)n[n+]1-c1ccccc1)/c1ccccc1,-8.9,0,0,0,0,-
CN1CCC[C@@H]1CCNC(=O)c1cccc2c1C(=O)c1ccc(N3CCCC3)cc1S2(=O)=O,0,0,0,0,0,-
O=c1oc2ccccc2nc1/C=C(\O)c1ccccc1,0,-,0,0,-,0
CCCCCCCCCSc1n[nH]c(N)n1,0,0,0,69,0,0
O=C(COc1ccc(Cl)cc1)Nc1nc(-c2cccs2)cs1,0,0,0,0,0,100
N#Cc1cnc(SCC(=O)NNC(=O)COc2cccc3ccccc23)nc1N,0,0,0,0,0,0
Cc1ccc(O)c(NC(=S)NC(=O)Cc2ccc(Cl)cc2)c1,0,0,179,0,0,0
CCOC(=O)c1ccc(/C=C2/C=C(c3ccccc3)N(c3ccc(Cl)c(C(=O)O)c3)C2=O)cc1,0,0,96,0,0,0
S=C(NCc1ccco1)Nc1ccc(Cl)c(Cl)c1,0,0,0,0,0,25
SMILES,ANO1 activ,RTF Ca sens inh,CRFBP-R2 agonist,CRFR2-BP antag,RTF Ca sens act,ANO1 block
CC(N)=Nc1ccc([N+](=O)[O-])cc1,0,0,0,0,0,0
O=C(NC(=S)NNC(=O)c1ccccc1O)c1ccccc1,0,0,0,0,0,0
O=C1N=c2ccccc2=C1c1sc(Nc2cccc(O)c2)nc1O,0,0,0,0,0,0
N#C/C(=C/c1ccncc1)c1nc2ccccc2c(=O)[nH]1,0,0,0,0,0,0
O=C(CN1C(=O)NC2NC(=O)NC21)N/N=C/c1ccc(F)cc1 (configuration not stated),-7.5,0,0,0,0,0
O=c1oc2c3c4c(cc2c(C(F)(F)F)c1CCN1CCOCC1)CCCN4CCC3,0,0,0,0,70.0,0
Cc1nn(C(=O)c2ccco2)c(C)c1Sc1ccc([N+](=O)[O-])cc1,0,0,0,0,0,0
CCN(CC)c1ccc(/C=c2\sc3nnc(-c4ccccc4Cl)n3c2=O)cc1,0,0,112,0,47,0
CC(NC(=O)COC(=O)CN1C(=O)NC2(CCCC2)C1=O)c1ccc(F)cc1 (configuration not stated),0,0,0,0,0,-
CCC(C)NC(=O)CN1c2cccc3cccc(c23)S1(=O)=O (configuration not stated),-7.2,0,0,0,0,0
CCc1cc(C(=O)Nc2ccc(OC)nc2)sc1C,-5.06,0,-,-,0,0
COCCn1c(=NC(=O)/C=C/c2ccccc2)sc2cc(NC(C)=O)ccc21,0,0,0,0,33,0
Cc1ccc(S(=O)(=O)N2CCOCC2)cc1C(=O)NC1CCN(Cc2ccccc2)CC1,0,0,0,56.3,0,-
CCC(=O)N(Cc1c(C)nn(-c2ccccc2)c1Cl)c1ccc(Cl)cc1,0,0,0,68,0,0
COc1ccc(NS(=O)(=O)c2c(C)n(C)c(=O)n(C)c2=O)cc1OC,0,0,0,82,0,0
CC(=O)Nc1cccc(N(C)S(C)(=O)=O)c1,0,0,0,0,0,0
Cc1cc(C)c2nc(-c3ccccn3)cc(C(=O)Nc3ccc(S(=O)(=O)Nc4cc(C)on4)cc3)c2c1,0,0,0,0,0,25
CCOc1ccc(C(=O)NCC(=O)N2CC=C(c3ccccc3)CC2)cc1OCC,0,0,0,0,0,0
CSc1cccc(NC(=O)C(C)C)c1,0,0,0,51,0,0
O=C([C@H](Cc1ccccc1)N1C(=O)c2ccccc2C1=O)N1CCOCC1,0,0,0,0,0,0
CCC(=O)c1ccc(OCC(=O)OCC(=O)Nc2ccc(C)c(S(=O)(=O)N3CCCCC3)c2)cc1,0,0,0,0,0,-
COc1ccc(/C=C2\SC(c3ccc(C)cc3)=NC2=O)cc1OC,0,0,132,0,0,0
CCOc1cc(/C=C/c2cccc[n+]2C)ccc1O,0,0,59,0,0,0
COc1ccc(C(=O)O/N=C(\N)Cc2ccc(Cl)c(Cl)c2)cc1OC,0,0,0,110,0,0

# Assay outcomes: PubChem BioAssay, several laboratories
